In PubChem BioAssay AID488789 (Broad Institute, 2010):
Potency and affinity values are given separately. Records with an inconclusive call do not appear. Activity calls are given as the source filed them.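 How the source made its calls: active means samples whose fitted half-maximal inhibition concentration is no more than ten times the top valid dose tested; inconclusive means flat response between -70 and -30, or invalid curve fit; inactive means flat within 30 of zero, potency above limit, or signal rising.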

Biological target: Trypsin (Sus scrofa) (UniProt P00761)
Sequence (P00761 whole entry, looked up): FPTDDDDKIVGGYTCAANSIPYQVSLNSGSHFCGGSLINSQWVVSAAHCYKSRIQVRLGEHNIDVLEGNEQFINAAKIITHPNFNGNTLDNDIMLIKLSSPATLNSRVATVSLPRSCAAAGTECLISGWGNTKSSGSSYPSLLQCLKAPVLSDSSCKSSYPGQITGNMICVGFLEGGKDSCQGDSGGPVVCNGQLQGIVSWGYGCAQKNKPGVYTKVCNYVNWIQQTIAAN
Assay: trypsin protease activity blockade – biochemical, quenched peptide fluorescence, cherry-pick, selectivity assay for Rce1 protease inhibitor project, dose response (AID 488789)
Details: porcine trypsin, quenched peptide cleavage fluorescence; series mostly up to 10 µM; activity change, negative = inhibition: at the top concentration

Activity change, negative = inhibition, inactive:
Cc1cc(C)c2nc(N(CCCN(C)C)C(=O)c3ccc4c(c3)CCCC4)sc2c1 -3.58%
COc1ccc(OC)c(Cc2nnc(CCC(=O)N3CCN(C4CCCC4)CC3)o2)c1 -6.54%
CCN(CC)CCNC(=O)c1[nH]c2ccc(OCc3ccccc3)cc2c1C -5.39%
CC1Oc2ccccc2C=C1/C=N/NC(=O)[C@@H](C)NC(=O)OC(C)(C)C (some centres not stated) 1.9%
CCN(CC)c1ccc(/C=N/NC(=O)C(O)(c2ccccc2)c2ccccc2)o1 15.6%
O=C(Nc1ccc2c(c1)CCC2)c1ccccc1Br 5.5%
Cc1ccc(-c2cc3cccc[n+]3cc2-c2ccc(C)cc2)cc1 16.4%
COc1ccc2cc(C(=O)C3CCCN(C(=O)c4cc(=O)n(C)c(=O)n4C)C3)ccc2c1 (configuration not stated) -7.43%
COc1ccc(CN2CCN(C(c3ccc(F)cc3)c3ccc(F)cc3)CC2)c(OC)c1OC 5.69%
C#CCNC(=O)C1=C[C@@H](C2CCCCC2)C[C@@H](OCc2ccc(CO)cc2)O1 12.6%
COc1ccccc1-c1nnc2sc(-c3ccc(N(C)C)cc3)nn12 -5.89%
O=C(C(Cc1ccccc1)N1C(=O)c2ccccc2C1=O)N1c2ccccc2CCc2ccccc21 (configuration not stated) 1.44%
CC(=O)N[C@@H](C)c1nc2ccccc2n1CCCN1CCN(c2nc(-c3ccc(C)cc3)cs2)CC1 2.36%
COc1cccc(C(=O)Nc2nnc(SCC(=O)NC3CCCC3)s2)c1 -6.24%
CCOC(=O)C1CCCN(S(=O)(=O)c2cc3[nH]c(=O)c(=O)[nH]c3cc2C)C1 (configuration not stated) 10.7%
Cc1ccc(/C=N/NC(=O)c2nnn(-c3nonc3N)c2C(C)C)o1 -6.13%
CCCN(CCC)CCNC(=O)c1cc2c(-c3ccc(Cl)cc3)nn(C)c2s1 5.01%
CCCOc1ccc(-c2c(C(=O)N/N=C/c3cccs3)nnn2-c2nonc2N)cc1 21.4%
Cc1ccccc1OC(C)C(=O)N1CCC(Cc2ccccc2)CC1 (configuration not stated) 13.4%
COC(=O)C1CCCN1S(=O)(=O)c1ccc2ccccc2c1 (configuration not stated) -3.78%
CC(C)C[C@H](NC(=O)c1nc[nH]c1C(=O)N1CCNCC1)C(=O)OCc1ccccc1 6.55%
Cc1cc(Cl)c2oc(C(=O)N3CCN(C(=O)c4ccco4)CC3)c(C)c2c1 11.6%
O=C(CC1(O)C(=O)N(C/C=C/c2ccccc2)c2ccccc21)c1ccccn1 (configuration not stated) 5.45%
O=C(O)c1ccc2cccc(Cl)c2c1O 9.83%
COCc1c(C(=O)N/N=C/C2CC=CCC2)nnn1-c1nonc1N (configuration not stated) 29.2%
CC(=O)OC1CCC2(C)C(COc3ccc4ccc(=O)oc4c3)C(C)(O)CCC2C1(C)C (configuration not stated) -6.54%
CCN(CC)c1ccc(C(=O)c2ccccc2C(=O)O)c(O)c1 -0.441%
CCN(CC)CCCN(Cc1cc2cc3c(cc2[nH]c1=O)OCO3)C(=S)NCCCN(C)C -25%
CCCOc1ccccc1C(=O)NCCCC(=O)O 2.2%
COc1ccc(-n2nc(C(=O)NCC(=O)N3CCC(C)CC3)c3ccccc3c2=O)cc1 3.6%
Cc1cc(=O)n2ccccc2c1C#N 3.94%
COC(C[C@@H](O)C[C@H](O)[C@H](C)OCc1ccccc1)OC 6.39%
CCC(=O)Nc1cccc(NC(=S)NC(=O)c2cccs2)c1 7.96%
Cc1ccc2nc(N(CCN(C)C)C(=O)c3ccc4ccccc4c3)sc2c1 6.43%
COC(C[C@@H]1O[C@@H]1C(=O)[C@@H](C)OCc1ccccc1)OC -0.595%
Cc1ccc(-c2nc(Nc3ccc(N4CCOCC4)cc3)c3ccccc3n2)cc1 6.86%
Nc1nnnn1/N=C/c1cccc(OCc2ccccc2Cl)c1 22.5%
